Data on 15 molecules can be found in PubChem BioAssay AID588790 (National Center for Advancing Translational Sciences (NCATS), 2011).

Among all 1,200 compounds or so, about 85 (7%) were called active. Only a selection was taken, and actives are over-represented in it overall. Values without a mark were called inactive. Calls come from the whole dose curve.
Potency is the fitted concentration of half-maximal effect.

This assay deals with Beta-2 adrenergic receptor (Homo sapiens) (UniProt P07550). As to the kind of experiment: qHTS assay of beta-arrestin-biased ligands of beta2-adrenergic receptor: Hit Validation with GloSensor. For activation: 0% is about no effect. The following applies: W9-Glo22F cells, GloSensor cAMP luminescence, beta2AR agonism; series mostly up to 46.1 µM; activation: at the top concentration. The source says: The concept of biased agonism is an emerging concept of molecular pharmacology which proposes that seven transmembrane receptors (7TMRs) or G protein-coupled receptors (GPCRs), exist in multiple signaling conformations and complexes and that ligands (either agonists or antagonists) can induce signaling biased responses for distinct signal transduction cascades.
Beta-2 adrenergic receptor (Homo sapiens), sequence (P07550 whole entry, looked up): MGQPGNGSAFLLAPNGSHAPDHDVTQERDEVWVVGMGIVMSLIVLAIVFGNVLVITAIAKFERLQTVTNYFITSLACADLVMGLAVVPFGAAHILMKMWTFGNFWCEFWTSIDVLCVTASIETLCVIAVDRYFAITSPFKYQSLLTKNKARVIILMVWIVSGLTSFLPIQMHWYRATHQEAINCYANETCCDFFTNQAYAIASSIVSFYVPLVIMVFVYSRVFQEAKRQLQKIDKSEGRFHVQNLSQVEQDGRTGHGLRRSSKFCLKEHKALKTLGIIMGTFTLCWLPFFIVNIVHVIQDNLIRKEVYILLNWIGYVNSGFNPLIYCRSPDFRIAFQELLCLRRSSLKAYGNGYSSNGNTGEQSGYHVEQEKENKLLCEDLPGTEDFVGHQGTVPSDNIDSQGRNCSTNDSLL
Furthermore, accumulating evidence over the last decade has drawn attention to a novel function of beta-arrestins as signal transducers that scaffold various signaling molecules upon activation of 7TMRs. […] This beta-arrestin-biased signaling presumably leads to distinct physiological outcomes from those by G protein activation.
Additionally, the active receptor conformations which […] on this beta-arrestin signaling are likely different from those activating G protein signaling
The goal of this screening project is to discover and optimize novel beta-arrestin-biased ligands for beta2-AR signaling. A luminescent cell-based assay for beta2-AR-mediated agonism, known as the Tango assay, has been validated in which ligand binding of a recombinant beta2-AR and subsequent recruitment of a recombinant beta-arrestin lead to the release of the transcriptional activator tTA, which upregulates transcription of a tTA-responsive luciferase gene. […] After compounds were identified in this primary screen, they were tested in a counter screen that used luminescence as measure through the GloSensor reagent.
NIH Molecular Libraries Probe Production Network [MLPCN]
NIH Chemical Genomics Center [NCGC]
PI: Bryan Roth (UNC) and Bob Lefkowitz (Duke)
2 uL of W9-Glo22F cells are dispensed into a white 1536-well plate. They are incubated overnight at 37 deg C at 5% CO2. 23 nL of compounds and controls are pinned into the wells. Then 2 uL of GloSensor is added and the plate is incubated for 10 min at room temperature.The plates are then read on the ViewLux for luminescence.
In general terms: Quantitative high-throughput screening tests each substance at several concentrations.
For `O=C1NC(=O)N(Cc2ccccc2)C(=O)/C1=C/C=C/c1ccco1`, the “activation” value is -0.857%.
Take `O=c1c2ccccc2nc(/C=C/c2ccc(O)c(O)c2)n1-c1ccccc1`: the Potency was 32.6 µM (active).
Regarding `Clc1ccc2c(c1)C(c1ccccc1Cl)=NCc1nnc(N3CCN(CCOc4ccccc4)CC3)n1-2`, the “activation” value is 0.153%.
Same read-out and setting: under `COc1cccc(OCc2cc(C(=O)N3C[C@H]4C[C@@H](C3)c3cccc(=O)n3C4)no2)c1` stands 0.306%.
Regarding `COC(=O)C1=C(c2ccc(OCc3ccccc3)cc2)C[C@@H]2CC[C@H]1N2C(=O)NCc1ccc(OC)c(OC)c1`, the Potency was 4.11 µM (active).
Turning to `CNCC(O)c1ccc(OC(=O)C(C)(C)C)c(OC(=O)C(C)(C)C)c1` (stereo not given), the Potency was 0.259 µM (active).
Take `COC(=O)C1=C(c2ccc(OCc3ccccc3)cc2)C[C@@H]2CC[C@H]1N2C(=O)NCc1cccc(OC)c1`: the “activation” value is -1.16%.
For the molecule `COC(=O)C1=C(c2ccc(-c3ccccc3)c(F)c2)C[C@@H]2CC[C@H]1N2C(=O)NCc1ccco1`, the “activation” value was -2.33%.
Still for that read-out and setting: the value for `COC(=O)C1=C(c2ccc(OCc3ccccc3)cc2)C[C@@H]2CC[C@H]1N2C(=O)NCc1cccc(C(F)(F)F)c1` was -2.33%; that for `OC12ONC(c3ccccn3)C1N1CCC2CC1` (stereo not given) was 1.16%; that for `c1cncc(C2Nc3cccc4cccc(c34)N2)c1` was 0%.
On the same count and under the same terms, the value for `COC(=O)C1=C(c2ccc(-c3ccccc3)c(F)c2)C[C@@H]2CC[C@H]1N2C(=O)NCCOc1ccc(OC)cc1` was -2.33%.
For the molecule `COC(=O)C1=C(c2ccc(F)cc2F)C[C@@H]2CC[C@H]1N2C(=O)NCCNC(C)=O`, the “activation” value was -2.33%.
The same measure, in the same setting: the value for `COc1cccc(C(=O)C2CCCN(Cc3cccc(C)n3)C2)c1` (stereo not given) was -0.153%; that for `COC(=O)C1=C(c2ccc(OC)c(OC)c2)C[C@@H]2CC[C@H]1N2C(=O)NCc1cccc2ccccc12` was 0%.
